Measurements: PubChem BioAssay (EPA / NIEHS)
Records with an inconclusive call do not appear. Calls of active or inactive are those of the source. How the source made its calls, unless noted: active means hit-call score of the fitted dose curve at least 0.9, where 1 is the maximum; inactive means score below 0.9.

Key:
[1] = read-out: Monocyte Chemoattractant Protein-1 (MCP1), CCL2 (gene 6347); assay: BSK_SAg_MCP1: BioMAP Diversity Plus: SAg Assay for Monocyte Chemoattractant Protein-1 (MCP1) Biomarker Activity (AID 2283090); settings: primary human HUVEC with PBMC; actives raise or lower the signal
Method in brief: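 Values derive from bidirectional fitting of ELISA-measured MCP1 against DMSO controls. Readings were taken 24 h after dosing human vascular endothelial cells co-cultured with peripheral blood mononuclear cells under superantigen stimulation.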

[2] = read-out: E-selectin (Homo sapiens) (UniProt P16581); assay: BSK_SAg_Eselectin: BioMAP Diversity Plus: SAg Assay for Eselectin Biomarker Activity (AID 2283091); settings: primary human HUVEC with PBMC; actives raise or lower the signal
Method in brief: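 Cell-surface E-selectin is read by ELISA at 24 h in the SAg co-culture of HUVEC and PBMC. Curves are fitted in both directions relative to DMSO. Parallel SRB total-protein staining tracks overt toxicity.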

[3] = read-out: Monokine induced gamma interferon (MIG), CXCL9 (gene 4283); assay: BSK_SAg_MIG: BioMAP Diversity Plus: SAg Assay for Monokine induced gamma interferon (MIG) Biomarker Activity (AID 2283092); settings: primary human HUVEC with PBMC; actives raise or lower the signal
Method in brief: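 ELISA readout of MIG/CXCL9; primary human umbilical vein endothelial cells co-cultured with peripheral blood mononuclear cells; 24 h post-dose; gain/loss fit vs DMSO baseline.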

[4] = read-out: Interleukin-8 (IL8), CXCL8 (gene 3576); assay: BSK_SAg_IL8: BioMAP Diversity Plus: SAg Assay for Interleukin-8 (IL8) Biomarker Activity (AID 2283094); settings: primary human HUVEC with PBMC; actives raise or lower the signal
Method in brief: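 Primary human endothelial cells with PBMC, exposed 24 h; IL-8 determined by ELISA, analysed bidirectionally relative to DMSO.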

[5] = BSK_SAg_Proliferation: Cell Proliferation Assessment in the BioMAP Diversity Plus: SAg Assay (AID 2283095); settings: primary human HUVEC with PBMC;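 further: relative cell number as total protein by SRB absorbance in sub-confluent culture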
Method in brief: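 A human primary co-culture of umbilical vein endothelium and blood mononuclear cells receives compound; relative cell number is quantified at 96 h by SRB staining and 560 nm absorbance, with DMSO-referenced bidirectional curve fitting.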

[6] = BSK_SAg_SRB: Viability Assessment in the BioMAP Diversity Plus: SAg Assay (AID 2283096); settings: primary human HUVEC with PBMC;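 further: cells read one day after compound addition; hits may be either gain or loss of signal compared with DMSO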
Method in brief: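 SRB absorbance at 560 nm served as the viability read-out. Cells (HUVEC plus peripheral blood mononuclear cells) were TCA-fixed and stained 24 h post-dosing; activity fitted in both directions against DMSO controls.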

[7] = molecular target: human CYP19A1, CYP19A1 (gene 1588) (UniProt P11511); assay: NVS_ADME_hCYP19A1: NovaScreen (NVS) CYP450-related Enzyme Activity (ADME) Assay for human CYP19A1 (AID 2283098; active means hit-call score of the fitted dose curve at least 0.9, where 1 is the maximum;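 on AC50: potency for inhibitors seen as loss of fluorescent enzyme signal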)
Method in brief: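 Primary testing was in duplicate at a single 10 uM concentration, with actives followed up in concentration-response series. Fluorescence read-out of recombinant enzyme activity at 0.5 h, cell-free. Acetonitrile was the negative-control baseline.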

[8] = molecular target: human CYP2A6, CYP2A6 (gene 1548) (UniProt P11509); assay: NVS_ADME_hCYP2A6: NovaScreen (NVS) CYP450-related Enzyme Activity (ADME) Assay for human CYP2A6 (AID 2283099; active means hit-call score of the fitted dose curve at least 0.9, where 1 is the maximum)
Method in brief: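 Compounds screened at 10 uM (duplicate) and, if active, titrated to a 20 uM top concentration against insect-cell-expressed CYP2A6. Loss of fluorescent product signal after 0.5 h, relative to acetonitrile baseline, indicates inhibition.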

[9] = molecular target: human CYP1A1, CYP1A1 (gene 1543) (UniProt P04798); assay: NVS_ADME_hCYP1A1: NovaScreen (NVS) CYP450-related Enzyme Activity (ADME) Assay for human CYP1A1 (AID 2283100; active means hit-call score of the fitted dose curve at least 0.9, where 1 is the maximum)
Method in brief: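 Chemicals were first tested in duplicate at 10 uM, and those passing a 30% inhibition threshold were rerun as concentration series topping at 20 uM. Fluorescence read-out of recombinant enzyme turnover after 1 h, relative to acetonitrile.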

Measured: AC50

human CYP2A6, CYP2A6 (gene 1548), sequence (P11509 whole entry, looked up): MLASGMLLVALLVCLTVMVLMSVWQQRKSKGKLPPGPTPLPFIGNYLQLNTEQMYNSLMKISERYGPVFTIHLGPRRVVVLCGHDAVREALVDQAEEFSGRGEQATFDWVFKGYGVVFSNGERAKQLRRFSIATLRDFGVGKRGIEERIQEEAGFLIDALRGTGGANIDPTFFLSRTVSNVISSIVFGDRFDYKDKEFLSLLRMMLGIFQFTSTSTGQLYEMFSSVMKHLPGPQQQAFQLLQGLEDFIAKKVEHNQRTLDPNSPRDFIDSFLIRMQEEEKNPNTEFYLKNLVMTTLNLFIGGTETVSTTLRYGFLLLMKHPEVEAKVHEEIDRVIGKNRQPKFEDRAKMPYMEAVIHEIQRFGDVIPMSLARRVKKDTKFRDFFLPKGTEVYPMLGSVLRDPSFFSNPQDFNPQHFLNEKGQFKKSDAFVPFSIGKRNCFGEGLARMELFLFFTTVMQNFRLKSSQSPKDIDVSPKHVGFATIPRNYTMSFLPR
human CYP19A1, CYP19A1 (gene 1588), sequence (P11511 whole entry, looked up): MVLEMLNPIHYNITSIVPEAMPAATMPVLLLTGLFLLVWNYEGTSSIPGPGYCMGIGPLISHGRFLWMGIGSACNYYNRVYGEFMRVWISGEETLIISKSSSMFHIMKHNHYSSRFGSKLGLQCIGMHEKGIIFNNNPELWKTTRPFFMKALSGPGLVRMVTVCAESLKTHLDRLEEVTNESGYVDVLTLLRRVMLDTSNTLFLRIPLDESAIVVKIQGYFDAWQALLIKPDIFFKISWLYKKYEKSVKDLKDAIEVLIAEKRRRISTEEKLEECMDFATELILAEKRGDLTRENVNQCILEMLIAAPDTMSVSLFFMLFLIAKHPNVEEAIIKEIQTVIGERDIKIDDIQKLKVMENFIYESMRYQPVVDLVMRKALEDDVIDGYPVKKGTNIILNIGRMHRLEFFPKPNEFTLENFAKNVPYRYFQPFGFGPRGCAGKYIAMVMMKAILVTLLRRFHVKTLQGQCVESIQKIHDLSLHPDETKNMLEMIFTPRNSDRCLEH
human CYP1A1, CYP1A1 (gene 1543), sequence (P04798 whole entry, looked up): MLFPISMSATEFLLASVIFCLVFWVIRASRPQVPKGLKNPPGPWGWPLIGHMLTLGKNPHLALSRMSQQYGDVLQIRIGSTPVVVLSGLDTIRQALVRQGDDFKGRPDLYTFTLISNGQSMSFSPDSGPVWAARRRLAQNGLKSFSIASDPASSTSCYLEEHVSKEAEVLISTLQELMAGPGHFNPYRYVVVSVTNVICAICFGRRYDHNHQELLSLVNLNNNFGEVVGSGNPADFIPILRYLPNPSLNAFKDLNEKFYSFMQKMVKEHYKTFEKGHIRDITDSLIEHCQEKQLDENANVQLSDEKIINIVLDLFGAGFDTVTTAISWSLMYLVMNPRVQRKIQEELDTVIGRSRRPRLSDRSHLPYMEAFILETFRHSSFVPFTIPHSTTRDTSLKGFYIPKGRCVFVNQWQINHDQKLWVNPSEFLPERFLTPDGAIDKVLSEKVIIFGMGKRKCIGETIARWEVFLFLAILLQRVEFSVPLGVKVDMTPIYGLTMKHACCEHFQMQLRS
E-selectin (Homo sapiens), sequence (P16581 whole entry, looked up): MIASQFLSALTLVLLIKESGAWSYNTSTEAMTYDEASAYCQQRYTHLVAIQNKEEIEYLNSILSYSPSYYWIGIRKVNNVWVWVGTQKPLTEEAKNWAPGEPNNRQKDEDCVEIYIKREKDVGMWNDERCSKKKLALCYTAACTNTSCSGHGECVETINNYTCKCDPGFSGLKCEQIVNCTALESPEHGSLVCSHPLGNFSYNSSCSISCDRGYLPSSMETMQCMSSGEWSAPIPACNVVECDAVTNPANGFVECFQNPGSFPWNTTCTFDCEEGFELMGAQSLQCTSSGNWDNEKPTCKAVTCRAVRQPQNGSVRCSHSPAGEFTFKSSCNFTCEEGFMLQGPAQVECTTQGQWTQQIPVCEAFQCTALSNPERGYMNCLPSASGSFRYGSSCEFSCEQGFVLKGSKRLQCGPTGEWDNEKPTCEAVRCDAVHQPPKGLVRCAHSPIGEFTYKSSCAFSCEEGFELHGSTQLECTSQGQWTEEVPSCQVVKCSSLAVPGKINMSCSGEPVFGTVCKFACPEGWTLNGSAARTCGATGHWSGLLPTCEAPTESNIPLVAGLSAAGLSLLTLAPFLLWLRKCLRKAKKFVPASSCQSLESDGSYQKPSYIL

CCOC(=O)CC(SP(=O)(OC)OC)C(=O)OCC (configuration not stated)
inactive: all assays above

COP(=O)(OC)SCn1c(=O)oc2cc(Cl)cnc21
active: [2] 20 µM | [5] 12.2 µM | [6] 13.4 µM
inactive: [1] | [3] | [4]

Nc1nc(N)nc(NC2CC2)n1
not listed: [7] | [8] | [9]
inactive: all other assays above

CNC(=O)Oc1cccc2c1OC(C)(C)O2
inactive: [1] | [3] | [4] | [6]
active: [2] 15 µM | [5] 20 µM

FC(F)C(F)(F)OCC(Cn1cncn1)c1ccc(Cl)cc1Cl (configuration not stated)
active: [2] 25.7 µM | [5] 23 µM | [6] 20 µM | [7] 2.15 µM
not listed: [9]
inactive: all other assays above

CNC(=O)ON=C(SC)C(=O)N(C)C
active: [5] 20 µM
not listed: [8] | [9]
inactive: all other assays above

COP(=O)(OC)OC(Br)C(Cl)(Cl)Br (configuration not stated)
active: [2] 22.7 µM | [3] 36.8 µM | [4] 22.9 µM | [5] 7.28 µM | [6] 30.4 µM

CCCSP(=O)(OCC)Oc1ccc(Br)cc1Cl (configuration not stated)
active: [2] 25.5 µM | [3] 36.5 µM | [4] 26.3 µM | [5] 29.3 µM | [6] 11.7 µM

CCCSP(=O)(OCC)SCCC
not listed: [8] | [9]
inactive: all other assays above

COc1ccc(C(=CC(=O)N2CCOCC2)c2ccc(Cl)cc2)cc1OC
active: [1] 12.8 µM | [2] 5.93 µM | [3] 25 µM | [4] 8.93 µM | [5] 12.9 µM | [7] 4.42 µM | [9] 6.61 µM
inactive: [6]

S=C1NCCN1
active: [8] 3.94 µM
not listed: [9]
inactive: all other assays above

CC1(C(=O)Nc2ccc(O)c(Cl)c2Cl)CCCCC1
inactive: [1] | [2] | [3] | [4] | [6]

CCOP(=O)(SC(C)CC)N1CCSC1=O (configuration not stated)
inactive: [1] | [2] | [3] | [5] | [6]

CNC(=O)ON=C(C)SC
not listed: [8] | [9]
inactive: all other assays above

C=C(C)[C@H]1Cc2c(ccc3c2O[C@@H]2COc4cc(OC)c(OC)cc4[C@@H]2C3=O)O1
active: [1] 16.7 µM | [2] 4.05 µM | [3] 27.2 µM | [4] 1.61 µM | [5] 5.57 µM | [6] 5.52 µM
inactive: [7] | [9]

CCOP(=S)(Oc1cnc(C(C)(C)C)nc1)OC(C)C (configuration not stated)
active: [1] 30.7 µM | [2] 31.4 µM | [3] 33.3 µM | [4] 30.3 µM | [5] 36.6 µM | [6] 34.3 µM

CC(C)=CC1C(C(=O)OCN2C(=O)C3=C(CCCC3)C2=O)C1(C)C (configuration not stated)
inactive: [6]
active: [1] 18.2 µM | [2] 14.4 µM | [3] 34.2 µM | [5] 26.1 µM

CC(Oc1cccc(Cl)c1)C(=O)O (configuration not stated)
not listed: [7] | [8] | [9]
inactive: all other assays above

CCC(=NOC/C=C/Cl)C1=C(O)CC(C2CCOCC2)CC1=O (configuration not stated)
not listed: [7] | [8] | [9]
inactive: all other assays above

N#CSCSC#N
active: [1] 11.9 µM | [2] 11.1 µM | [3] 8.84 µM | [4] 11.7 µM | [5] 1.99 µM | [6] 6.08 µM

CCC(CC)Nc1c([N+](=O)[O-])cc(C)c(C)c1[N+](=O)[O-]
inactive: [7]
active: [1] 29.1 µM | [2] 22.7 µM | [3] 29.5 µM | [4] 28.3 µM | [5] 28.9 µM | [6] 12.3 µM

C#CC(C)(C)NC(=O)c1cc(Cl)cc(Cl)c1
active: [9] 2.56 µM
not listed: [8]
inactive: all other assays above

CCOC(=O)COc1cc(-c2nn(C)c(OC(F)F)c2Cl)c(F)cc1Cl
not listed: [7] | [8] | [9]
inactive: all other assays above

O=C(O)c1cc(Oc2ccc(C(F)(F)F)cc2Cl)ccc1[N+](=O)[O-]
not listed: [7] | [8] | [9]
inactive: all other assays above

CCOP(=O)(OCC)Oc1cc(C)nc(C(C)C)n1
not listed: [8] | [9]
inactive: all other assays above

CCNc1nc(Cl)nc(NC(C)(C)C#N)n1
inactive: [1] | [3] | [4] | [5] | [6]
active: [2] 4.59 µM

CN(C)NC(=O)CCC(=O)O
not listed: [7] | [8] | [9]
inactive: all other assays above

CCOP(=O)(NC(C)C)Oc1ccc(SC)c(C)c1 (configuration not stated)
active: [9] 4.81 µM
not listed: [7] | [8]
inactive: all other assays above
